Screens deposited in PubChem by Broad Institute.
aSyn UTR act: Activators working through SNCA 5'UTR binding (MLPCN); alpha-synuclein 5'UTR reporter, activators screen; activity score, % (tested at 7.5 µM), hits read low; AID 1814; 300,000 tested, 7.1% active; in the data active = activity score below about -60%
* = called active by the depositor. The list is a sample of the results.

SMILES	aSyn UTR act
CC1(C(=O)N/N=C/c2ccc([N+](=O)[O-])o2)CC1(Br)Br (stereo not drawn)	-96*
CC1=NN(c2nc(-c3ccc(C)cc3)cs2)C(=O)C1N=Nc1ccccc1O (stereo not drawn)	63
CC1(C)Cc2c(sc(NC(=O)c3ccc(Br)o3)c2C#N)CO1	-91*
CCc1cc2c(=O)c(-c3ccc4c(c3)OCCO4)coc2cc1OS(C)(=O)=O	-116*
CCSc1nnc(NC(=O)/C=C/c2ccco2)s1	-320*
CC1=CCC(/C=N\Nc2nnc3c(n2)[nH]c2ccccc23)CC1 (stereo not drawn)	-65*
COc1ccc(NC(=O)c2c(NC(=O)CCC(=O)O)sc(-c3ccccc3)c2C)cc1	-76*
COc1ccc(-c2nnc3sc(C4CCCCC4)nn23)cc1OC	65
COc1cccc(/C=N/NC(=O)c2cccc(N3CCCC3=O)c2)c1	-105*
CC(=O)Nc1ccc(/C=C2\CCc3ccccc3C2=O)cc1	-118*
CCOC(=O)c1c(C)oc2c1c(C(c1cccnc1)N1CCOCC1)c(O)c1ccccc12 (stereo not drawn)	-245*
Cc1nc(C(F)(F)F)ccc1C(=O)Nc1ccc2ccccc2n1	-94*
O=C(C1=NN[C@@H]2C(=O)N(c3cccc(F)c3)C(=O)[C@H]12)c1ccc2ccccc2n1	-79*
CC1C(O)=C(c2nc3ccccc3[nH]2)C(=N)N1c1ccccc1 (stereo not drawn)	-131*
CCn1c(C)nc2cc(C(=O)N/N=C/c3ccccc3C)ccc21	-142*
CN(C)c1ncc(C2=C(Cl)C(=O)C(N3CCCC3)=C(Cl)C2=O)s1	-70*
ClC1(Cl)CC1CSc1nnc(-c2ccncc2)o1 (stereo not drawn)	-66*
CC(=O)Cc1nsc(Nc2ccc(C)cc2)n1	-93*
Cc1ccnc(NC(=O)CSc2ccc3c(c2)OCCO3)c1	-114*
COC(=O)/C(=C/c1ccc2c(c1)c1ccccc1n2C)NC(=O)c1ccccc1	-68*
Clc1ccc2c(c1)C(C1=NCCN1)c1ccccc1CS2 (stereo not drawn)	79
Cc1csc(N/N=C/c2ccc([N+](=O)[O-])cc2)n1	-148*
CCc1ccc(O)c(-c2cc(C(=O)Nc3cccnc3)[nH]n2)c1	-162*
O=C(N/N=C/c1ccccc1F)c1cccc2ccccc12	-87*
C#C[C@]1(O)CC[C@H]2[C@@H]3CCc4cc(OC)ccc4[C@H]3CC[C@@]21C	-70*
SMILES	aSyn UTR act
COc1cc(NC(=S)N2CCOCC2)c(OC)cc1Cl	-211*
CCOC(=O)c1sc(Nc2nc3c(OC)cccc3s2)cc1C	-196*
N/C(=N\OC(=O)C1CCCCC1)c1ccccn1	-119*
COCCCn1c(C(=O)N2CC(C)OC(C)C2)cc2c(=O)n3cccc(C)c3nc21 (stereo not drawn)	-71*
Cc1cc(C)c2c(N)c(C(=O)Nc3ccccc3Cl)sc2n1	-105*
Fc1ccc(CSc2ccc(-c3ccco3)nn2)cc1	-153*
CCC(Sc1nc2n[nH]c(C)c2c(=N)n1-c1cccc(Cl)c1C)C(=O)N(CC)CC (stereo not drawn)	51
COc1cccc(C2(O)CC(C(F)(F)F)=NN2C(=O)c2ccccn2)c1 (stereo not drawn)	-113*
CC1(C)CC(=O)C2=C(C1)c1c(ccc3ccccc13)NC2c1ccco1 (stereo not drawn)	-193*
Fc1ccccc1-c1nc(-c2ccc(Cl)cc2)no1	-203*
CCSc1cnn(-c2ccccc2)c(=O)c1Cl	-92*
COc1ccc(CC(=O)Nc2ccc(-c3cn4ccccc4n3)cc2)cc1	-124*
CN(c1ccc(C(=O)NCCSC(C)(C)C)cc1)S(C)(=O)=O	-81*
CCOc1ccc(C2=Nc3ccc(Br)cc3C(c3ccc(N4CCOCC4)cc3)=NN2)cc1	-66*
O=C(/C=C\Nc1ccc(Cl)cn1)c1ccc(Br)cc1	-165*
Cc1cccc(NC(=O)c2cc(-c3cc(C)cc(C)c3O)n[nH]2)c1	-67*
O=C(NCCc1ccc(Cl)cc1)c1ccc(Br)s1	-180*
O=C(/C=C/c1ccc(Cl)cc1Cl)NC(=S)Nc1ccc(CN2CCOCC2)cc1	-71*
CCC(=O)Nc1ccc(-c2csc(C)n2)cc1	-81*
CC(C)(C)n1cnc2cc(NS(=O)(=O)c3ccccc3)ccc21	-74*
Cc1cc(NC(=O)c2ccccc2)c(Cl)cc1N	64
O=[N+]([O-])c1cc(-c2n(-c3ccccn3)c3ccccc3[n+]2-c2ccccn2)ccc1Cl	-88*
Nc1c(C(=O)NCc2ccccc2)sc2nc(N3CCOCC3)c3c(c12)CCCC3	65
COCc1c(C(C)C)nc(C(C)C)c(/C=C/[C@@H](O)C[C@@H](O)CC(=O)O)c1-c1ccc(F)cc1	115
COc1ccc(C(=O)/C=C2\Sc3ccccc3N2C)cc1	-179*
SMILES	aSyn UTR act
CSc1nc2sc3c(c2c(=O)[nH]1)CCC(C)C3 (stereo not drawn)	-151*
O=C(CC1CCCCC1)NCc1ccc(Cl)cc1	-69*
CCCc1nc2oc3ccccc3c(=O)c2c(=O)n1-c1ccccc1	-153*
COc1ccc2[nH]c(=O)c(CN(c3ccccc3OC)S(=O)(=O)c3ccccc3)cc2c1	-69*
O=C(CCS(=O)(=O)c1ccccc1)Nc1cccc(-c2nc3ccccc3s2)c1	-135*
O=C1NC(=S)N/C1=C\C=C\c1ccccc1	-104*
CC(=O)Nc1ccc(-c2csc(N/N=C(/C)c3ccccc3)n2)cc1	-102*
CCN(CCn1cccn1)C(=O)CCc1nnc(C2(c3ccc(Cl)cc3)CCC2)o1	-86*
COc1ccc(-n2nnnc2-c2cccc(OC)c2)cc1	64
O=C(N/N=C/c1ccsc1)c1ccc2ccccc2n1	-97*
N/C(=N\OC(=O)CC1CCCCC1)c1ccc(Br)cc1	-83*
N#Cc1nc(/C=C/c2ccccc2)oc1NCCCN1CCOCC1	-82*
Cc1ccc(NC(=O)/C(CN(C)C)=N\O)cc1	-89*
O=C1C=C(c2cc3ccccc3s2)CCC1	-86*
Cc1ccc(C2=NN3C(C(=O)c4ccccc4)Oc4ccccc4C3C2)cc1 (stereo not drawn)	-146*
CC(=O)NCCN=C(C)c1sc2ccccc2c1O	-71*
COCC(C)n1c(C)cc(C(=O)CSc2nnnn2-c2ccc(O)cc2)c1C (stereo not drawn)	-82*
O=C(Nc1ccc(Cl)c(Cl)c1)c1ccc2c(c1)OCO2	-133*
N=C1N(/N=C/c2ccccc2)C(=Nc2ccccc2)C(=S)N1c1ccccc1	-186*
O=C(/C=C/c1ccccc1)NC(=O)c1ccccc1O	-157*
CC1CCc2cccc3c2N1c1cc(C#N)c(C#N)cc1O3 (stereo not drawn)	71
CC(=O)c1c(C)[nH]c(C(=O)OCCOc2ccccc2)c1C	67
c1cnc(SCCCOc2ccc3ccccc3c2)nc1	-68*
Cc1ccc(-c2nc3ccccc3[nH]2)s1	-80*
Nc1ccccc1C(=O)N/N=C1\C2CN3CCN(C2)CC1(c1ccccc1)C3	-92*
SMILES	aSyn UTR act
Cc1sc(NC(=S)NC(=O)c2ccco2)c(C(N)=O)c1C	-92*
COc1cc(/C=N/NC(=O)c2ccoc2C)ccc1O	-67*
O=C(CCOc1ccccc1)Nc1ccc(Br)cc1	-113*
O=C1c2ccccc2S(=O)(=O)c2cc(N3CCC4(CC3)OCCO4)ccc21	-118*
COc1ccc(NC(=S)Nc2ccc3nsnc3c2)cc1	-207*
COc1ccc(CNC(=O)C2COc3ccccc3O2)cc1 (stereo not drawn)	-62*
O=C(Nc1ccc2nn(-c3ccccc3)nc2c1)c1cccs1	-178*
CC(=O)C(Sc1nc(N2CCOCC2)nc(N2CCOCC2)n1)C(=O)Nc1ccccc1 (stereo not drawn)	-66*
C=C(C)c1cccc(C(C)(C)NC(=O)Nc2ccc(C)cn2)c1	-91*
Oc1ccc(CN2CCC(Cc3ccccc3)CC2)c2cccnc12	105
O=C(Nc1nc2ccccc2s1)c1c(F)cccc1Cl	-86*
